Most compounds without a hit are left out; they make up all but 3.3% or so of the library.
NOD2 RIPK2 PPI: blocks binding of human NOD2 to RIPK2. CHO BLA complementation NOD2-RIPK2, CCF4 ratio. inhibition, % at 4.98 µM. 360,000 tested, 0.38% active; in the data active means inhibition above about 21%
Target sequence (O43353 whole entry, looked up): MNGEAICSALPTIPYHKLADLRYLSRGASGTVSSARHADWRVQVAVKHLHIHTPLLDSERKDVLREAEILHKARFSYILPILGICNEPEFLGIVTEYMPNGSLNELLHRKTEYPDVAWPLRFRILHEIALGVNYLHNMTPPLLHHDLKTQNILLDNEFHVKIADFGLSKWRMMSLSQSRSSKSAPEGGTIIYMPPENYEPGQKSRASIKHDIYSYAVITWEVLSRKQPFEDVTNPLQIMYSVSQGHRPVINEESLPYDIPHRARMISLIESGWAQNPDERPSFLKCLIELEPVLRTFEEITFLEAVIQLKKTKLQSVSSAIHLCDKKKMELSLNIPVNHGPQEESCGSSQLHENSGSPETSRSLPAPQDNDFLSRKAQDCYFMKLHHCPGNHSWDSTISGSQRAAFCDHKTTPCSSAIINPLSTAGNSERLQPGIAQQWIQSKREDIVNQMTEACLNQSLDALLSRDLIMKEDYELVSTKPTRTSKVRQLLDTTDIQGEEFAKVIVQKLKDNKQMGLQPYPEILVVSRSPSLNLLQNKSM
rCAG RNA binder: binds r(CAG) RNA repeats. r(CAG) RNA repeat, TO-PRO-1 dye displacement fluorescence. inhibition, % at 3 µM. AID 651821. 370,000 tested, 1.3% active;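 active means inhibition above the plate cutoff, the mean of all test compounds on that plate plus 3 SD, cut at about 35% in these data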;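 further: higher means more dye released from RNA so lower well fluorescence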
TLR4 MyD88 comp: TLR4-MyD88 interaction inhibition in cells. HeLa CL3-4 TLR4/MyD88 BLA complementation, FRET ratio. AID 861. inhibition, % at 8.4 µM. 200,000 tested, 0.18% active; in the data active means inhibition above about 25%
PRMT1 FP inh: inhibitors of human PRMT1. inhibition, % at 2.79 µM. recombinant PRMT1, activity-based probe fluorescence polarization. 370,000 tested, 1.3% active. AID 652257;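 active means inhibition above about 21% made by adding two undisclosed values, limit read from the data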
TLR9-MyD88 block: inhibitors of human TLR9-MyD88 binding. 340,000 tested, 0.21% active. inhibition, % at 4.98 µM. AID 504734. CHO BLA complementation TLR9-MyD88, CCF4 FRET ratio. Q9NR96+Q99836;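 active means inhibition above the mean over all tested compounds plus 3 SD, cut at about 21% in these data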
ABHD5-PLIN5 inh: blocks binding of human ABHD5 to perilipin-5; Q00G26+Q8WTS1; inhibition, % at 4 µM; 360,000 tested, 0.78% active; Split G. princeps luciferase complementation, luminescence, 4 h;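 active means inhibition above the mean inhibition across every tested compound plus 3 SD, cut at about 22% in these data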
rCAG bind conf: r(CAG) RNA repeat binding, confirmation | shares compounds with rCAG RNA binder | TO-PRO-1 dye displacement fluorescence | inhibition, % at 3 µM | 4,300 tested, 70% active | AID 652065;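 active means inhibition above a per-plate cutoff, the mean inhibition of sample wells plus 3 SD, cut at about 35% in these data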;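 further: loss of TO-PRO-1 fluorescence as compound displaces dye from 1x1 AA loop RNA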
DNA CAG counter: disrupts DNA CAG TO-PRO-1 complex, flagging rCAG hits; AID 652068; d(CAG) DNA oligo TO-PRO-1 dye displacement, fluorescence; 4,300 tested, 94% active; inhibition, % at 3 µM; shares compounds with rCAG RNA binder;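 active means inhibition above its plate's cutoff, the mean test-well inhibition plus 3 SD, cut at about 4.8% in these data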;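 further: hits displace the dye from DNA and so lower well fluorescence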
dCAG dye DR: DNA CAG dye complex inhibition, dose response counter-screen. shares compounds with rCAG RNA binder. 250 tested, 20% active. IC50, µM. DNA CAG/GTC duplex TO-PRO-1 dye displacement fluorescence; in the data active means IC50 below about 10 µM
A number is an active result; 0 = inactive; - = no result given.

SMILES	NOD2 RIPK2 PPI	rCAG RNA binder	TLR4 MyD88 comp	PRMT1 FP inh	TLR9-MyD88 block	ABHD5-PLIN5 inh	rCAG bind conf	DNA CAG counter	others
Cc1ccccc1NC(=O)CSc1nc2ccccc2c(=O)n1C	0	0	-	0	0	0	-	-
CC1(C(=O)NS(=O)(=O)c2ccc3ccccc3c2)CCN1C(=O)CC1CCCCC1 (centres undefined)	0	39	-	0	-	0	57	20
O=C(O)CC(NC(=O)C1c2ccccc2Oc2ccccc21)c1ccc(OC2CCCC2)cc1 (centres undefined)	0	50.5	0	0	0	0	48.4	12.1
Cc1ccc(C2(c3ccc(C)cc3)CC2C(=O)Nc2ccc([N+](=O)[O-])cc2O)cc1 (centres undefined)	0	66.3	0	0	0	0	62.2	29.4
COc1cc(C)c(C(=O)Oc2cc(C)c(C(=O)O)c(O)c2C)c(O)c1C	0	87	-	0	0	0	84	52
COc1cc2c(cc1OC)C(c1ccccc1)N(Cc1ccc(S(=O)(=O)NC(=O)c3ccco3)cc1)CC2 (centres undefined)	0	39.8	-	0	-	0	39.4	11.3
Clc1ccc(-c2nc3ccc(Br)cn3c2Cc2cccc(Cl)c2)cc1	0	38	-	0	-	0	0	9.2
COc1cccc(/C=C2\SC(=S)N(CCCC(=O)Nc3ccc(C(=O)O)cc3)C2=O)c1	0	69	-	0	0	0	61	22
O=C(Nc1ccc(N2C(=O)C3C4C=CC(C4)C3C2=O)cc1)Nc1nnc(C(F)(F)F)s1 (centres undefined)	0	54.8	0	0	0	0	39.9	15.8
Cc1ccc(CNc2ccc([N+](=O)[O-])cc2C(N)=O)cc1	0	0	-	0	0	0	-	-
COC(=O)[C@]12C[C@H](CC(=O)N3CCN(C(=O)C4CC4)CC3)C(=O)N(Cc3ccccc3)C1=C[C@H](COCc1ccccc1)O[C@@H]2C	-	0	-	0	-	-	-	-
Cc1nnc(SCc2cccc([N+](=O)[O-])c2)s1	0	0	0	0	0	0	-	-
Cc1c([N+](=O)[O-])cc(S(=O)(=O)Nc2ccc(-c3ccc(N4CCCC4)nn3)cc2)cc1[N+](=O)[O-]	0	56.2	-	0	0	0	65.2	27.7
C/C(=N\NC(=O)c1ccccc1)c1cc2cc([N+](=O)[O-])ccc2oc1=O	0	49.6	0	0	0	0	43.7	15.3
Cc1nc2c(C(=O)NCCc3ccccc3)c[nH]n2c(=O)c1Cl	0	63.8	0	0	0	0	54.1	12.8
CCOc1ccc2sc(NS(=O)(=O)c3ccc(OC)c(OC)c3)nc2c1	0	52	0	0	0	0	0	5.9
CCc1nnc(NS(=O)(=O)c2ccc(N/C=C(\C=O)c3nc4cc(Cl)ccc4o3)cc2)s1	0	41.5	0	0	0	0	76.0	39.8
CCc1nnc(NS(=O)(=O)c2ccc(NC(=S)Nc3ccc(F)cc3)cc2)s1	0	0	0	0	0	0	-	-
O=C(Nc1ccccc1C(=O)O)c1cc(S(=O)(=O)Nc2ccccc2)ccc1Cl	0	46	-	0	0	0	35	7.3
O=C(Oc1nsnc1N1CCOCC1)N(c1ccccc1)c1ccccc1	0	0	0	0	0	0	-	-
O=C(O)c1cccc(N2C(=O)/C(=C/c3ccc(SCc4ccc(Cl)cc4)o3)SC2=S)c1	0	67	0	57	0	0	88	61
Cc1ccc(S(=O)(=O)N/N=C/c2ccc(OS(=O)(=O)c3ccc(C)c([N+](=O)[O-])c3)cc2)cc1	0	35	0	0	0	0	50	15
Clc1cccc(Cc2c(-c3cccc(Cl)c3)nc3ccc(Br)cn23)c1	0	0	-	0	-	0	-	-
Clc1cccc(Cc2c(-c3cccc(Br)c3)nc3ccc(Br)cn23)c1	0	52	-	0	-	0	39	9.1
CN1CCN(C(=O)c2ccc(-n3cccc3)cc2)CC1	0	0	0	0	0	0	-	-
SMILES	NOD2 RIPK2 PPI	rCAG RNA binder	TLR4 MyD88 comp	PRMT1 FP inh	TLR9-MyD88 block	ABHD5-PLIN5 inh	rCAG bind conf	DNA CAG counter	others
CCCCN(CCO)c1ncnc2sc(-c3ccccc3)cc12	0	0	-	0	0	0	-	-
Cc1cccc(NC(=O)[C@H]2CC(=O)O[C@@H]2c2ccccc2)c1C	-	0	-	0	-	-	-	-
c1coc(-c2nc(N=C3N=c4ccccc4=N3)[nH]c2-c2ccco2)c1	0	39.2	-	0	0	0	0	18.8
COc1cc(NS(=O)(=O)c2ccc(N/C=C(\C=O)c3nc4ccccc4o3)cc2)nc(OC)n1	0	35	0	0	0	0	39	11
CC1(C(=O)NS(=O)(=O)C2CC2)CCCN(C(=O)c2c(F)cccc2F)C1 (centres undefined)	0	0	-	0	-	0	-	-
Cc1cccc(-c2cccc3c4c([nH]c23)[C@@H]2C[C@H](N(C)C(=O)c3ccco3)[C@H]([C@H](C)O)CN2CC4)c1	-	0	-	0	-	-	-	-
Cc1ccc(-c2cc(C(F)(F)F)c(C#N)c(SCC(=O)O)n2)cc1	0	48	0	0	0	0	0	5.0
O=C(O)COc1ccccc1C(Nc1ccccn1)c1cc(Cl)c2cccnc2c1O (centres undefined)	0	0	0	0	0	0	-	-
O=C1NN(c2ccccc2)C(=O)C1=Cc1ccccc1O	0	0	-	0	0	0	-	-
COc1ccc2c(c1)CC(N1CCN(C)CC1)c1cc(OC)ccc1S2 (centres undefined)	0	0	-	0	0	0	-	-
[O-]C(=C(C(=S)Nc1cccc2ccccc12)[n+]1ccccc1)c1ccc2c(c1)OCCO2	0	-	-	-	0	0	-	-
O=[N+]([O-])c1ccc(S(=O)(=O)Nc2ccc(-c3ccc(N4CCCC4)nn3)cc2)cc1	0	0	-	0	0	0	-	-
O=C(COC(=O)c1nc(Cl)ccc1Cl)Nc1cccc(S(=O)(=O)N2CCOCC2)c1	0	0	-	0	0	0	-	-
CCCOc1ccc(-c2cc(C(F)(F)F)c(C#N)c(SCC(=O)O)n2)cc1	0	0	0	0	0	0	-	-
Cc1ccc(C)c(C(=O)Cn2c(NCCO)nc3ccccc32)c1	0	0	-	0	0	0	-	-
CCOC(=O)C(C)/C(C)=N/NC(=O)c1cc2ccccc2cc1O (centres undefined)	0	44	0	0	0	0	0	6.7
CCCN(CCC)S(=O)(=O)c1ccc(C(=O)Nc2ccc(S(=O)(=O)Nc3nnc(CC)s3)cc2)cc1	0	80.5	-	0	0	0	83.8	53.9
